In PubChem BioAssay AID624330 (Southern Research Specialized Biocontainment Screening …, 2012):
About 2,100 (0.62%) of roughly 340,000 compounds were called active.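 The calls were made as follows: active = first-screen hits whose inhibition reached a set limit at any dose in the follow-up dose series; inconclusive = inhibition above the set first-screen limit but never retested; inactive = the rest.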 Not all results are given here. Results with a measured potency or affinity are listed apart.

Target: Rac GTPase-activating protein 1 (Homo sapiens) (UniProt Q9H0H5)
Test: MgcRacGAP GTPase-activating activity inhibitors, confirmation, biochemical, ADP Hunter fluorescence, primary and confirmatory (AID 624330);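 also: fluorescence reports GDP produced by GAP-driven GTP hydrolysis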
Settings: MgcRacGAP-stimulated Rac1 GTP hydrolysis, at 30 µM, stronger effect = higher value, GST-tagged Rac1 F28L mutant substrate

Rac GTPase-activating protein 1 (Homo sapiens), sequence (Q9H0H5 whole entry, looked up): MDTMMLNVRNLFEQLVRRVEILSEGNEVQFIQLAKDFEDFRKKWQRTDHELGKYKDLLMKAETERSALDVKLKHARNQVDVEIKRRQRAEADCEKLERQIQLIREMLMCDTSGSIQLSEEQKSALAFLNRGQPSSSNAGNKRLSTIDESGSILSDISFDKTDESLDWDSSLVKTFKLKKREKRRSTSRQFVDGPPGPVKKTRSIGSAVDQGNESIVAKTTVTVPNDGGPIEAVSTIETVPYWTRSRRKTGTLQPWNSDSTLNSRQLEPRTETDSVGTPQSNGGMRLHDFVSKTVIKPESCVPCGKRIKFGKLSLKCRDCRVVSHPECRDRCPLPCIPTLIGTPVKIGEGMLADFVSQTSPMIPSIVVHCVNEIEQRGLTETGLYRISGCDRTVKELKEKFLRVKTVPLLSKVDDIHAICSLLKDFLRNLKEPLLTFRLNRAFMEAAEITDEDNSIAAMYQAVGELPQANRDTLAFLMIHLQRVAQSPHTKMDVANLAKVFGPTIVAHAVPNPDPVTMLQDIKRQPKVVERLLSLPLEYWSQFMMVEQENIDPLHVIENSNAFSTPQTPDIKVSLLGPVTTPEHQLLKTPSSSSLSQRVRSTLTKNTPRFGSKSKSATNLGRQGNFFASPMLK

inhibition, inactive:
CCCN(CCC)CCCNC(=O)c1cc2c(=O)[nH]c3ccccc3c2s1 23.4%
O=C(Cc1ccc(Cl)cc1)SCc1ccccc1 4.82%
O=C(NNC(=O)c1cc([N+](=O)[O-])ccc1Cl)c1cccnc1 3.49%
O=c1[nH]c2ccc(S(=O)(=O)Nc3ccc(Br)cc3)cc2[nH]1 0.44%
Cc1cccc(NCc2ccccc2O)c1 13.2%
Cc1ccc(NCCC#N)cc1C -10%
Cc1ccc(NCc2ccccc2O)cc1 19.1%
Cc1ccc(NCC(O)C(O)C(O)CO)cc1C (stereo not drawn) 9.4%
COc1ccc(C(CCc2ccc(C)o2)NC(=O)Nc2ccc(OC)cc2OC)cc1 (stereo not drawn) 0.8%
C/C=C(\C)C(=O)NCCN1C2=NC[C@@H](Cc3ccccc3)N2C[C@@H]1Cc1ccc(OC)cc1 5.16%
Cc1ccc(O)c(/C=N/NC(=O)Cc2ccc(Cl)cc2)c1 -8.7%
COC(=O)C1=C(C)N(Cc2ccccc2)C(=O)N[C@H]1CCc1ccccc1 8.96%
CC1CCN(C2=NC(=O)/C(=C/c3cccc(O)c3)S2)CC1 3.71%
COc1ccccc1/C=C1\SC(N2CCC(C)CC2)=NC1=O 8.78%
CCOC(=O)C1CCCN(C2=NC(=O)/C(=C/c3ccc(OC)cc3)S2)C1 (stereo not drawn) 8.26%
CCOC(=O)C1CCN(C2=NC(=O)/C(=C/c3ccc(Cl)cc3)S2)CC1 7.83%
COc1cccc(/C=C2\SC(N3CCCC(C)C3)=NC2=O)c1OC (stereo not drawn) 10.3%
CCOC(=O)C1CCCN(C2=NC(=O)/C(=C/c3ccc(OC)c(OC)c3)S2)C1 (stereo not drawn) 7.19%
CCOC(=O)C1CCN(C2=NC(=O)/C(=C/c3ccc(OC)c(OC)c3)S2)CC1 12.3%
COc1ccc(OC)c(/C=C2\SC(N3CCCC(C)C3)=NC2=O)c1 (stereo not drawn) 2.99%
CSCCC(=O)N1C(C)CCCC1C(=O)O (stereo not drawn) 8.45%
COc1ccccc1-n1c(C)cc(/C=C2\C(=N)N3N=C(CC(=O)N4CCOCC4)SC3=NC2=O)c1C 13.5%
CCCN(CC(=O)Nc1ccccc1C)C(=O)Cc1cccs1 9.22%
COC(=O)C1=C(CS(=O)(=O)c2ccc(Cl)cc2)NC(=O)NC1c1ccc(O)c(OC)c1 (stereo not drawn) 0.39%
CC(C)(C)NC(=S)NNC(=O)c1ccc2ncccc2c1 4.55%
O=C(NN=C1CCC(=NNC(=O)c2ccccn2)CC1)c1ccccn1 10.4%
CCOC(=O)C1CCCN(C2=NC(=O)/C(=C/c3ccc(N(C)C)cc3)S2)C1 (stereo not drawn) 3.86%
CCOc1ccc(/C=C2\SC(N3CCCCC3)=NC2=O)cc1 10.3%
Cc1ccsc1/C=N/NC(=O)C(O)c1ccccc1 (stereo not drawn) 8.51%
S=C(NCc1ccco1)Nc1ccccc1 3.49%
CCN(CC)S(=O)(=O)c1cccc(NC(=O)COC(=O)c2n[nH]c(=O)c3ccccc23)c1 4.21%
COc1cccc(CNC2CCCCCCC2)c1OC 20.3%
COc1ccccc1C(=O)Nc1ccc(N2CCCCC2)cc1 16.2%
COc1cccc(CNc2ccc(F)c(Cl)c2)c1OC 6.64%
COc1cccc(CNc2ccc(S(N)(=O)=O)cc2)c1OC -0.0267%
COc1cccc(OC)c1C(=O)Nc1ccc(N2CCCC2)cc1 19%
COc1cc(CNc2ccc(N3CCCC3)cc2)ccc1OCc1ccccc1F 19.3%
COc1ccc(CC(=O)Nc2cc(Cl)ccc2C(=O)O)cc1 11%
O=C(CSc1nc2cc(Cl)ccc2s1)c1ccco1 9.01%
COc1ccc(N2CCN(C(=O)c3ccccc3N(C)S(=O)(=O)c3ccc(C)cc3)CC2)cc1 30.1%
O=C(O)c1cnc(-c2ccccc2)nc1Oc1ccccc1 4.36%
Nc1nc2n(n1)C(=O)CC(c1ccccc1)N2 (stereo not drawn) -15.9%
CC(=O)Nc1ccc(S(=O)(=O)NC(C)C(=O)OCC(=O)Nc2ccc(F)cc2Cl)cc1 (stereo not drawn) 4.68%
COc1ccc(NC(=O)[C@H](C)NC(N)=O)cc1S(=O)(=O)Nc1cc(C)ccc1Br 9.93%
Nc1cc(Cl)ccc1N1CCCCCC1 -8.8%
CC(=O)Nc1cc(C(F)(F)F)ccc1N1CCOCC1 2.07%
O=S(=O)(c1ccc(N2CCOCC2)c(Cl)c1)N1CCOCC1 2.67%
Nc1cc(Cl)ccc1N1CCOCC1 2.6%
Nc1cc(Cl)ccc1N1CCCCC1 1.75%
CC1CCN(c2ccc(C(F)(F)F)cc2N)CC1 3.8%
O=C(CN(c1ccccc1)S(=O)(=O)c1ccc(Cl)cc1)Nc1cccnc1 -2.54%
C[C@@H](OC(=O)c1[nH]cnc1C(=O)NCc1ccc(CNC(=O)OC(C)(C)C)cc1)c1ccccc1 7.47%
COc1ccccc1NC(=O)CCC(=O)OCC(=O)c1ccc(C)c([N+](=O)[O-])c1 4.59%
Cc1ccc(NC(=O)Cc2nnc(SCC(=O)NC3=NCCS3)n2C)cc1 9.68%
CC(C)Sc1oc(-c2ccco2)nc1S(=O)(=O)c1ccc(F)cc1 9.8%
COc1cc2nc(NC(=O)c3ccc(Cl)cc3)sc(=O)c2cc1OC 12.1%
Cc1cccc(OC(C)C(=O)Nc2nc(-c3ccncc3)cs2)c1 (stereo not drawn) 5.11%
Cc1cccc(Cn2c(N(C)Cc3ccccc3)nc3c2c(=O)[nH]c(=O)n3C)c1 10.6%
C=CCn1c(Cc2ccc(OCC)cc2)nnc1SCC(N)=O 4.65%
Cc1c(Cl)cccc1NC(=S)N1CCN(Cc2ccccc2)CC1 6.91%
Cc1nc(CC(=O)N/N=C/c2ccc(OCC(=O)O)cc2)cs1 -8.35%
Cc1ccc(NC(=O)CCC(=O)N/N=C/c2cccnc2)cc1 1.87%
COc1cc(/C=N/NC(=O)CCC(=O)Nc2ccc(Br)cc2)ccc1O 25.9%
COc1cc(/C=N/NC(=O)CCC(=O)Nc2ccc(C)cc2)ccc1O 26.5%
O=C(CCC(=O)Nc1ccc(Br)cc1)N/N=C/c1ccc(O)cc1 22.7%
O=C(CCC(=O)Nc1ccc(F)cc1)N/N=C/c1ccc(Br)cc1 3.6%
O=C(CCC(=O)Nc1ccc(Br)cc1)N/N=C/c1ccc(F)cc1 3.09%
O=C(Cc1ccccc1)NN=Cc1ccccc1 -1.49%
Cc1ccc(Cl)cc1N1CCN(C(=O)C2CCN(S(=O)(=O)c3cnc[nH]3)CC2)CC1 -2.49%
COc1cc(C(=O)OC(C)C(=O)NC2CCCCC2C)c([N+](=O)[O-])cc1OC (stereo not drawn) -4.78%
Cc1cccc(C)c1NC(=O)N1CC=CCC1 8.07%
CCc1c(C)nc(N2CCN(c3ccccc3)CC2)[nH]c1=O -0.57%
Cc1cc(=O)[nH]c2c1c(-c1ccccc1)nn2C 4.24%
O=C1CN(C(=O)c2ccc(F)cc2)c2ccccc2N1 12.4%
CC(=O)Nc1cccc(NC(=O)c2csc(C)c2)c1 8.66%
O=C(O)c1ccc(N2CCCCC2)cc1O 10.7%
COC(=O)[C@@]1(C)[C@H]2C(=O)N(C)C(=O)[C@H]2[C@H]2CN(C)C(=NC3CCCCC3)N21 9.12%
N#Cc1cnn(-c2nc3sc4c(c3c(=O)[nH]2)CCCC4)c1N 11.7%
CN1C(=O)CCS(=O)(=O)C1c1ccc(Cl)c(Cl)c1 (stereo not drawn) 8.53%
COc1ccc(NC(=O)CSc2nc3c(c(=O)n(C)c(=O)n3C)n2C)c(OC)c1 4.73%
CCOc1ccc(/C=N/NC(=O)CC(=O)Nc2ccc(Cl)c(Cl)c2)cc1 4.45%
O=C(CC(=O)Nc1cccc(Cl)c1)N/N=C\c1ccccc1 1.72%
CC(C)(C)OC(=O)N1CCC(C(=O)N[C@@H](Cc2ccccc2)C(=O)O)CC1 4.57%
CCC(CC)C(=O)c1c[nH]c(C(=O)O)c1 6.73%
Cc1[nH]c2ccccc2c1-c1csc(NC(=O)CSCC(=O)O)n1 19.6%
Cc1[nH]c2ccccc2c1-c1csc(NC(=O)CN2CCOCC2)n1 25.6%
CCOc1ccc(NC(=O)c2ccc(F)c(S(=O)(=O)N3CCCC3)c2)cc1 10.8%
O=c1nc(-c2ccccc2Cl)c2cc(F)ccc2[nH]1 9.68%
COc1ccc(N2C(=O)C(F)(F)C2c2cccc(F)c2)cc1 (stereo not drawn) 5.49%
CC(=O)Nc1ccc2c(=O)n(-c3ccccc3)sc2c1 23.5%
N#Cc1ccc2c(=O)n(-c3ccccc3)sc2c1 22.6%
CC(=O)Nc1ccc(-n2c(=O)c3ccccc3c3ccccc3c2=O)cc1 8.38%
O=C(c1sc2cc(F)ccc2c1Cl)N1CCN(c2ccccc2)CC1 -1.95%
COc1ccc(Oc2c(Cl)cnn(-c3ccc(F)cc3)c2=O)cc1 4.49%
O=c1[nH]n(-c2ccccc2Cl)c(=O)c2ccccc12 4.42%
Cc1cccc(CSC2=NCCN2C(=O)c2ccc(S(=O)(=O)N(C)C)cc2)c1 4.49%
CCOC(=O)CNC(=O)Cn1cnc2c(nnn2-c2ccc(C)cc2)c1=O 1.26%
COCCOCC(O)CN1CCN(c2ccc(C)cc2)CC1 (stereo not drawn) 24.5%
